Results as given in PubChem BioAssay (NCATS).
Inconclusive results are not listed. Entries that show only a call come without a potency. A number with no mark means an inactive call. The source made the active and inactive calls. Calls follow the shape of the dose curve; as a rule, active = well fitted inhibition curve with a large enough effect; inconclusive = small, poorly fitted or top-dose-only effect; inactive = flat fitted curve, though single readings scatter.

Columns and labels:
[1] = qHTS profiling for inhibitors of Plasmodium falciparum proliferation (AID 504749); as to all read-outs here: nearly all actives have a fitted effect of over 60% in size; conditions: P. falciparum in erythrocytes, SYBR Green DNA, 72 h; for activity, negative = inhibition: at 28.7 µM (top of the series)
Method in brief: (§1)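 Readout was DNA-dye fluorescence from lysed cultures, ex 485/em 535 nm. Parasitized red cells had grown 72 h with compound; data scaled between 0.29 uM artemisinin and DMSO wells and corrected using vehicle-only plates.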

3D7 = assay: as above; conditions: P. falciparum in erythrocytes, SYBR Green DNA, 72 h; series mostly up to 28.7 µM
Method in brief: as §1

7G8 = assay: as above; conditions: P. falciparum in erythrocytes, SYBR Green DNA, 72 h; series mostly up to 28.7 µM
Method in brief: as §1

AA1029 = assay: as above; conditions: P. falciparum in erythrocytes, SYBR Green DNA, 72 h; series mostly up to 28.7 µM
Method in brief: as §1

AS120 = assay: as above; conditions: P. falciparum in erythrocytes, SYBR Green DNA, 72 h; series mostly up to 28.7 µM
Method in brief: as §1

ATS189 = assay: as above; conditions: P. falciparum in erythrocytes, SYBR Green DNA, 72 h; series mostly up to 28.7 µM
Method in brief: as §1

ATS95 = assay: as above; conditions: P. falciparum in erythrocytes, SYBR Green DNA, 72 h; series mostly up to 28.7 µM
Method in brief: as §1

C2A = assay: as above; conditions: P. falciparum in erythrocytes, SYBR Green DNA, 72 h; series mostly up to 28.7 µM
Method in brief: as §1

CP185 = assay: as above; conditions: P. falciparum in erythrocytes, SYBR Green DNA, 72 h; series mostly up to 28.7 µM
Method in brief: as §1

CP191 = assay: as above; conditions: P. falciparum in erythrocytes, SYBR Green DNA, 72 h; series mostly up to 28.7 µM
Method in brief: as §1

CP192 = assay: as above; conditions: P. falciparum in erythrocytes, SYBR Green DNA, 72 h; series mostly up to 28.7 µM
Method in brief: as §1

CP194 = assay: as above; conditions: P. falciparum in erythrocytes, SYBR Green DNA, 72 h; series mostly up to 28.7 µM
Method in brief: as §1
Potency is read from the fitted curve at half-maximal effect.

| Compound | activity, negative = inhibition ([1]; parasite line A) | activity, negative = inhibition ([1]; parasite line B) | Potency (3D7) | Potency (7G8) | Potency (AA1029) | Potency (AS120) | Potency (ATS189) | Potency (ATS95) | Potency (C2A) | Potency (CP185) | Potency (CP191) | Potency (CP192) | Potency (CP194) | Potency ([1]; parasite line A) | Potency ([1]; parasite line B) |
| --- | --- | --- | --- | --- | --- | --- | --- | --- | --- | --- | --- | --- | --- | --- | --- |
| COC(=O)C(CN)c1c[nH]c2ccc(OC)cc12 (stereo not drawn) | -3.75% | -2.84% | inactive | inactive | inactive | inactive | inactive | inactive | inactive | inactive | inactive | inactive | inactive | – | – |
| CCCCCCCCCCCCCCCCCCCCCC(=O)Nc1ccn([C@@H]2O[C@H](CO)[C@@H](O)[C@@H]2O)c(=O)n1 | 4.02% | 6.88% | inactive | inactive | inactive | inactive | inactive | inactive | inactive | inactive | inactive | inactive | inactive | – | – |
| CN1C(=O)C[C@@H](C(=O)N[C@@H](Cc2cnc[nH]2)C(=O)N2CCC[C@H]2C(N)=O)NC1=O | 13.6% | -7.4% | inactive | inactive | inactive | inactive | inactive | inactive | inactive | inactive | inactive | inactive | inactive | – | – |
| NCC[C@H](O)C(=O)N[C@@H]1C[C@H](N)[C@@H](O[C@H]2O[C@H](CN)[C@@H](O)[C@H](O)[C@H]2O)[C@H](O)[C@H]1O[C@H]1O[C@H](CO)[C@@H](O)[C@H](N)[C@H]1O | 2.54% | 0.715% | inactive | inactive | inactive | inactive | inactive | inactive | inactive | inactive | inactive | inactive | inactive | – | – |
| Cc1ncc(C[n+]2csc(CCOP(=O)(O)O)c2C)c(N)n1 | -5.57% | 6.98% | inactive | inactive | inactive | inactive | inactive | inactive | inactive | inactive | inactive | inactive | inactive | – | – |
| CCOc1ccc(S(=O)(=O)O)c2cccnc12 | 8.12% | 6.17% | inactive | inactive | inactive | inactive | inactive | inactive | inactive | inactive | inactive | inactive | inactive | – | – |
| CC(=O)N[C@@H]1C(O[C@H]2O[C@H](C(=O)O)C(O)[C@H](O)[C@H]2O)[C@H](O)[C@@H](CO)O[C@H]1O[C@@H]1C(C(=O)O)O[C@@H](O[C@H]2[C@H](O)[C@@H](CO)OC(O)[C@@H]2NC(C)=O)[C@H](O)[C@H]1O (stereo partly drawn) | 0.279% | 2.2% | inactive | inactive | inactive | inactive | inactive | inactive | inactive | inactive | inactive | inactive | inactive | – | – |
| CC1C(=O)CC2C3(C)CCC2(C(C)C(=O)O)C(=O)C13 (stereo not drawn) | 5.64% | 13.7% | inactive | inactive | inactive | inactive | inactive | inactive | inactive | inactive | inactive | inactive | inactive | – | – |
| CN[C@@H]1[C@H](O[C@H]2[C@H](O[C@H]3[C@H](O)[C@@H](O)[C@H](N=C(N)N)[C@@H](O)[C@@H]3N=C(N)N)O[C@@H](C)[C@]2(O)C=O)O[C@@H](CO)[C@H](O)[C@H]1O | 5.41% | 15.5% | inactive | inactive | inactive | inactive | inactive | inactive | inactive | inactive | inactive | inactive | inactive | – | – |
| CC1=CC(=C(c2ccc(N)cc2)c2ccc(N)cc2)C=CC1=N | – | – | 0.891 µM (active) | 5.01 µM (active) | 2.24 µM (active) | 2.24 µM (active) | 2.82 µM (active) | 2.82 µM (active) | 0.631 µM (active) | 3.98 µM (active) | 1.78 µM (active) | 4.26 µM (active) | 3.79 µM (active) | 1.41 µM (active) | 1.26 µM (active) |
| COc1ccc(/C=C/C(=O)OCCC(C)C)cc1 | 6.28% | 14.5% | inactive | inactive | inactive | inactive | inactive | inactive | inactive | inactive | inactive | inactive | inactive | – | – |
| COc1cc2c(cc1OC)[C@@H](Cc1cc(OC)c(OC)c(OC)c1)[N+](C)(CCCOC(=O)CC/C=C/CCC(=O)OCCC[N+]1(C)CCc3cc(OC)c(OC)cc3[C@H]1Cc1cc(OC)c(OC)c(OC)c1)CC2 (stereo partly drawn) | 0.013% | -1.97% | inactive | inactive | inactive | inactive | inactive | inactive | inactive | inactive | inactive | inactive | inactive | – | – |
| CCCCC(CC)CCC(CC(C)C)OS(=O)(=O)O (stereo not drawn) | -0.0494% | 5.85% | inactive | inactive | inactive | inactive | inactive | inactive | inactive | inactive | inactive | inactive | inactive | – | – |
| CCCCC[C@H](O)/C=C/[C@@H]1[C@H]2C/C(=C/CCCC(=O)O)O[C@H]2C[C@H]1O | -0.331% | 0.715% | inactive | inactive | inactive | inactive | inactive | inactive | inactive | inactive | inactive | inactive | inactive | – | – |
| CC(CNC(=O)c1cccnc1)NC(=O)c1cccnc1 (stereo not drawn) | 8.56% | 11.1% | inactive | inactive | inactive | inactive | inactive | inactive | inactive | inactive | inactive | inactive | inactive | – | – |
| O=C(O)Cc1nn(Cc2ccc(Br)cc2F)c(=O)c2ccccc12 | 0.835% | -5.83% | inactive | inactive | inactive | inactive | inactive | inactive | inactive | inactive | inactive | inactive | inactive | – | – |
